The list is not random: actives were taken first. Their share in the collection is about 0.54%.
PDI turbidity: inhibitors of human PDI, primary screen, biochemical, turbidity, single point, plate reader | Protein disulfide-isomerase (Homo sapiens), P07237 | inhibition, % at 10 µM | 350,000 compounds, 0.052% hits | AID 588391, 2011 | PDI insulin aggregation turbidity, A650, 90 min;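 active = mean inhibition across replicates of 30% or more, whatever share of single replicates reach that level; inconclusive = mean inhibition below 30% while every single replicate reaches 30%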
ERp5 block: inhibitors of ERp5-driven insulin aggregation, primary screen, biochemical, turbidity, absorbance 650 nm, single point | Protein disulfide-isomerase A6 (Homo sapiens), Q15084 | 90 min | inhibition, % at 9.99 µM | 350,000 compounds, 0.05% hits;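 active = mean replicate inhibition above about 25%, with every replicate also reaching it, limit read from the data, passing the limit was not always enough; inconclusive = only one of those two criteria met; inactive = neither criterion met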
Target sequence (Q15084 whole entry, looked up): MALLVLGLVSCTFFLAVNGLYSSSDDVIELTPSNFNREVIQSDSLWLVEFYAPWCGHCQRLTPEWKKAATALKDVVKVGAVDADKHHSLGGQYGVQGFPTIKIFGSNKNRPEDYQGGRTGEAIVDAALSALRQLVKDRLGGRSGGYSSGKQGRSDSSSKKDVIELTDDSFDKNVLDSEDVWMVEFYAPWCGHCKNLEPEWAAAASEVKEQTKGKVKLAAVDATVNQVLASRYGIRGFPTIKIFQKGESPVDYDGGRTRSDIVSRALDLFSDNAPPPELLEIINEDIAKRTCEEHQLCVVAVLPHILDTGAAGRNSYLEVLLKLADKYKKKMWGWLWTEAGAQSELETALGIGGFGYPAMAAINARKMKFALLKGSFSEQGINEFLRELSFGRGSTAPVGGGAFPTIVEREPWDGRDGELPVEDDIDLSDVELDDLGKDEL
Efflux pump mplx: inhibitors of Candida efflux pumps in yeast, primary screen, S. cerevisiae, Nile Red, multiplex; AID 485275, 2010; 330,000 compounds, 0.44% hits; S. cerevisiae Candida pump triplex; inhibition, % at 10 µM;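 active = plate passing quality check with inhibition over a set limit, or well fluorescence over plate mean plus 4 SD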;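 also: Nile Red retained in pooled yeast measured as flow cytometry median fluorescence; higher means more Nile Red kept so more efflux inhibition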
PvdQ acylase: P. aeruginosa PvdQ acylase inhibitors, primary screen, biochemical, fluorescence, plate reader and imaging, single point | PvdQ acylase [Pseudomonas aeruginosa LESB58] | purified PvdQ acylase | inhibition, % at 10 µM | 340,000 compounds, 0.063% hits | AID 488965, 2010; in the data active = inhibition above about 30%, passing the limit was not always enough; inconclusive = no clear call, values can overlap the other calls
Rtt109 Vps75: inhibitors of C. albicans Rtt109/Vps75 HAT, primary screen, biochemical, ThioGlo CoA-SH fluorescence, plate reader | AID 540336, 2011 | inhibition, % at 34.9 µM | purified Rtt109/Vps75, 4 h | 330,000 compounds, 0.16% hits;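 active = inhibition of at least 50% in every replicate; inconclusive = best replicate reaches 50% inhibition but some replicates fall short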
Target sequence (Q5AAJ8 whole entry, looked up): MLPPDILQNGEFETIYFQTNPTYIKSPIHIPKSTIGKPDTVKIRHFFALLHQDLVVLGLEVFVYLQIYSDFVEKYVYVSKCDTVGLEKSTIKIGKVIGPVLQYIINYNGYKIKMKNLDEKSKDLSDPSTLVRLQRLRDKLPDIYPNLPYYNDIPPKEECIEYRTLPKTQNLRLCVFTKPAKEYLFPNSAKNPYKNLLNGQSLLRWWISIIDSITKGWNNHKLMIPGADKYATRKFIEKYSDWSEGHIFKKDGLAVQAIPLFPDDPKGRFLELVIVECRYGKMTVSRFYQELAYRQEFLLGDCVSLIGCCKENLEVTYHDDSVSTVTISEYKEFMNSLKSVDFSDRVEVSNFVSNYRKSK
Yeast cmpd fluor: counter-screen for efflux pump inhibitors: compound fluorescence; shares compounds with Efflux pump mplx; S. cerevisiae AD/pABC3, flow cytometry; fluorescence ratio to DMSO, % at 10 µM; 1,700 compounds, 4% hits;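 active = fluorescence ratio to DMSO above its plate's cutoff, the plate mean ratio plus 5 SD, cut at about 210% in these data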;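 also: unstained yeast with no Nile Red so the signal is compound autofluorescence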
CaMdr1 efflux inh: inhibitors of Candida albicans Mdr1 efflux, confirmation, flow cytometry, singleplex, Cherry Pick1 set; shares compounds with Efflux pump mplx; S. cerevisiae AD/CaMDR1, Nile Red efflux; inhibition, % at 10 µM; 1,700 compounds, 1% hits; AID 588518, 2011; in the data active = inhibition above about 26%;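 also: higher means more Nile Red retained so more efflux inhibition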
CaCdr2 efflux inh: inhibitors of Candida albicans Cdr2 efflux pump, confirmation, S. cerevisiae AD/CaCDR2, flow cytometry, cherry pick 1, singleplex | shares compounds with Efflux pump mplx | Nile Red retention | Nile Red retention ratio vs DMSO, % at 10 µM | 1,700 compounds, 4% hits; in the data active = Nile Red retention ratio vs DMSO above about 190%;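 also: higher ratio means more blocking of Cdr2 efflux of the dye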
Cdr1 pump inh: inhibitors of Candida albicans Cdr1 efflux pump, confirmation, S. cerevisiae AD/CaCDR1, flow cytometry, cherry pick 1, singleplex; shares compounds with Efflux pump mplx; AID 588522, 2011; 1,700 compounds, 1% hits; inhibition, % at 10 µM; Nile Red efflux;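 active = inhibition above the screen-wide mean plus twice its standard deviation, cut at about 32% in these data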
Large screens that a line does not name were inactive (follow-up assays come after a bar, where shown).

Cn1c(Cc2ccccc2)nnc1SCC(=O)Nc1ccc(N2CCOCC2)cc1	Efflux pump mplx 1.3 | Yeast cmpd fluor inactive | CaMdr1 efflux inh inactive | CaCdr2 efflux inh inactive | Cdr1 pump inh inactive
O=C1/C(=C/c2ccco2)Oc2c1ccc(O)c2CN1CCCCC1	Efflux pump mplx 3.1 (no result: ERp5 block) | Yeast cmpd fluor inactive | CaMdr1 efflux inh inactive | CaCdr2 efflux inh inactive | Cdr1 pump inh inactive
COc1cccc(NC(=O)N2[C@@H]3CNC[C@H]2C3c2ccc(/C=C/c3ccccc3)cc2)c1 (stereo not given in full)	none (no result: PDI turbidity, Efflux pump mplx, PvdQ acylase, Rtt109 Vps75)
O=C1/C(=C/C=C/c2ccco2)SC(=S)N1c1ccc(O)cc1	none
Cc1ccsc1C1Nc2ccccc2C(=O)N1O (stereo not given)	none
O=C(C[C@H]1CC[C@@H]2[C@H](COC[C@@H](O)CN2Cc2nccs2)O1)NCc1ccccc1F	none (no result: PDI turbidity, Efflux pump mplx, PvdQ acylase, Rtt109 Vps75)
COC(=O)c1ccc(CSc2nnc3c(n2)[nH]c2ccccc23)cc1	Efflux pump mplx 0.5 | Yeast cmpd fluor inactive | CaMdr1 efflux inh inactive | CaCdr2 efflux inh inactive | Cdr1 pump inh inactive
O=C1CC(c2ccco2)Sc2ccccc2N1 (stereo not given)	none | Yeast cmpd fluor inactive | CaMdr1 efflux inh inactive | CaCdr2 efflux inh inactive | Cdr1 pump inh inactive
O=C1CC(c2ccccc2)Sc2ccccc2N1 (stereo not given)	none (no result: ERp5 block)
C[C@@H]1CN([C@@H](C)CO)C(=O)c2cc(NC(=O)NC3CCCCC3)ccc2O[C@@H](C)CCCCO[C@H]1CN(C)Cc1ccc(C(F)(F)F)cc1	none (no result: PDI turbidity, Efflux pump mplx, PvdQ acylase, Rtt109 Vps75)
CCN1CCN(Cc2c(O)ccc3c(=O)c(-c4ccccc4OC)coc23)CC1	none (no result: ERp5 block)
Cc1ccc(-c2cc(C(=O)Nc3ccc(S(=O)(=O)Nc4onc(C)c4C)cc3)c3ccccc3n2)cc1	Efflux pump mplx 0.6 | Yeast cmpd fluor inactive | CaMdr1 efflux inh inactive | CaCdr2 efflux inh inactive | Cdr1 pump inh inactive
CCOc1ncccc1C(=O)OCc1ccc(Cl)cc1	none (no result: ERp5 block)
O=C(CSc1ccccc1F)Nc1ccc(N2CCOCC2)cc1	Efflux pump mplx 0.8 | Yeast cmpd fluor inactive | CaMdr1 efflux inh inactive | CaCdr2 efflux inh inactive | Cdr1 pump inh inactive
CCC(=O)N1CCC2(CC1)CN(S(=O)(=O)c1ccccc1)[C@H](CO)c1[nH]c3cc(OC)ccc3c12	none (no result: PDI turbidity, Efflux pump mplx, PvdQ acylase, Rtt109 Vps75)
Cc1cccc(Nc2cc(=O)[nH]c(=O)[nH]2)c1	Efflux pump mplx 6.5 | Yeast cmpd fluor inactive | CaMdr1 efflux inh inactive | CaCdr2 efflux inh inactive | Cdr1 pump inh inactive
C=C[C@](C)(CC[C@@]1(C)C(C)CC(OC2OC(C)C(OC3OC(COC(C)=O)C(O)C(O)C3O)C(O)C2O)[C@@]2(C)C(C)=CCCC12)OC1OC(C)C(O[C@@H]2O[C@@H](C)C(O)C(O)[C@H]2O)C(O)C1O (stereo not given in full)	Efflux pump mplx 1.4 (no result: ERp5 block) | Yeast cmpd fluor inactive | CaMdr1 efflux inh inactive | CaCdr2 efflux inh inactive | Cdr1 pump inh inactive
CC(C)C(C(=O)O)N1C(=O)/C(=C/C=C/c2ccco2)SC1=S (stereo not given)	Efflux pump mplx 1.2 (no result: ERp5 block) | Yeast cmpd fluor inactive | CaMdr1 efflux inh inactive | CaCdr2 efflux inh inactive | Cdr1 pump inh inactive
S=C(NCCCN1CCOCC1)N1CCN(c2nc(-c3ccccc3)cs2)CC1	Efflux pump mplx 1.3 | Yeast cmpd fluor inactive | CaMdr1 efflux inh inactive | CaCdr2 efflux inh inactive | Cdr1 pump inh inactive
Cn1cc(C(c2ccccn2)c2cn(C)c3ccccc23)c2ccccc21	Efflux pump mplx 57 (no result: ERp5 block) | Yeast cmpd fluor inactive | CaMdr1 efflux inh 86 | CaCdr2 efflux inh inactive | Cdr1 pump inh 32
COc1ccc(NC(=O)Nc2ccc3c(c2)C(=O)N([C@@H](C)CO)C[C@H](C)[C@H](CN(C)S(=O)(=O)c2ccc(F)cc2)OCCCC[C@@H](C)O3)cc1	none (no result: PDI turbidity, Efflux pump mplx, PvdQ acylase, Rtt109 Vps75)
O=C(NC(=O)c1ccccc1)Nc1ccc(Cl)cn1	Efflux pump mplx 0.4 | Yeast cmpd fluor inactive | CaMdr1 efflux inh inactive | CaCdr2 efflux inh inactive | Cdr1 pump inh inactive
COc1ccccc1N1CCN(CC(=O)Nc2ccc(-n3cnnn3)cc2)CC1	Efflux pump mplx 0.9 | Yeast cmpd fluor inactive | CaMdr1 efflux inh inactive | CaCdr2 efflux inh inactive | Cdr1 pump inh inactive
CN(C)C(=S)SCC(=O)Nc1ccc(Cl)cc1Cl	Efflux pump mplx 15 | Yeast cmpd fluor inactive | CaMdr1 efflux inh inactive | CaCdr2 efflux inh inactive | Cdr1 pump inh inactive
CCOc1ncccc1C(=O)OCc1ccc(C(=O)OC)cc1	Efflux pump mplx 1.4 | Yeast cmpd fluor inactive | CaMdr1 efflux inh inactive | CaCdr2 efflux inh inactive | Cdr1 pump inh inactive
C[C@@H]1CN([C@@H](C)CO)C(=O)CCCn2nncc2CO[C@H]1CN(C)S(=O)(=O)c1ccc(Oc2ccccc2)cc1	none (no result: Efflux pump mplx, PvdQ acylase, Rtt109 Vps75)
O=C(NCC[C@@H]1CC[C@@H](NS(=O)(=O)c2ccccc2)[C@H](CO)O1)c1ccc2c(c1)OCO2	none (no result: PDI turbidity, Efflux pump mplx, PvdQ acylase, Rtt109 Vps75)
Cc1ccsc1C1CC(=O)Nc2ccccc2S1 (stereo not given)	none | Yeast cmpd fluor inactive | CaMdr1 efflux inh inactive | CaCdr2 efflux inh inactive | Cdr1 pump inh inactive
CCN1CCN(Cc2c(O)ccc3c2O/C(=C\C=C\c2ccccc2OC)C3=O)CC1	Efflux pump mplx 24 (no result: ERp5 block) | Yeast cmpd fluor inactive | CaMdr1 efflux inh inactive | CaCdr2 efflux inh inactive | Cdr1 pump inh inactive
CC(C)CC#Cc1ccc2c(c1)O[C@@H](CN(C)C(=O)c1ccccn1)[C@H](C)CN([C@H](C)CO)S2(=O)=O	none (no result: PDI turbidity, Efflux pump mplx, PvdQ acylase, Rtt109 Vps75)
O=C1C=C(c2ccccc2)OC2(CCCC2)O1	none (no result: ERp5 block)
CC(C)C[C@@H](CN1CCC[C@H]1CN1C(=O)C(=O)NC[C@@H]1Cc1ccccc1)N1C[C@H](Cc2ccc(O)cc2)N(CCc2ccccc2)C(=O)C1=O	none (no result: PDI turbidity, Efflux pump mplx, PvdQ acylase, Rtt109 Vps75)
Cc1cccc(NC(=O)CSc2nc(C)c(Cc3ccccc3)c(=O)[nH]2)c1C	Efflux pump mplx 2.1 (no result: PDI turbidity, ERp5 block, PvdQ acylase, Rtt109 Vps75) | Yeast cmpd fluor inactive | CaMdr1 efflux inh inactive | CaCdr2 efflux inh inactive | Cdr1 pump inh inactive
O=C(Nc1ccccc1)N[C@@H]1CC[C@H](CCn2cc(-c3ccccc3F)nn2)O[C@H]1CO	none (no result: PDI turbidity, Efflux pump mplx, PvdQ acylase, Rtt109 Vps75)
Cc1ccc(S(=O)(=O)Nc2ccc(O)c3ncccc23)cc1	none (no result: PDI turbidity)
Oc1ccc(CCNc2ncnc3ccc(Cl)cc23)cc1	Efflux pump mplx 1.0 | Yeast cmpd fluor inactive | CaMdr1 efflux inh inactive | CaCdr2 efflux inh inactive | Cdr1 pump inh inactive

High-throughput results: PubChem, several laboratories
